{"source": "the supplement of paper PMC11417369", "note": "± gives the standard deviation of the averaged measurements. The full ranking holds about 25,000 sequences; the median of “ln(normalized median fluorescence intensity)” is about 8.9, and the highest 2% start at about 10. The sample as a whole holds a higher share of the highest values than the screen did.", "data": [{"system": "PfAP2-LT AP2 domain (GST-tagged)", "experiment": "gcPBM binding intensity (ln(normalized median fluorescence intensity)); higher = stronger DNA binding", "how_it_was_run": "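Binding of GST-tagged P. falciparum DNA-binding domains, expressed in E. coli and used at about 25 μg on average, was carried out for 1 h in 1× PBS containing 1% milk, 0.2 mg/ml BSA, 0.5% salmon testes DNA and 0.03% Triton X-100. The target was an Agilent 4 × 180k array of primer-extended double-stranded 36-bp intergenic genomic probes plus negative controls, read with Alexa488 anti-GST antibody at 488 nm. Binding intensity is the highest Masliner-normalised natural-log median intensity across replicate spots of either probe orientation.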", "values": [{"sequence": "TATTTACATATTTATATACACACTTTTGCGTGTCTG [CACACA_site1110]", "gcPBM binding intensity (ln)": "9.36 ± 0.67"}, {"sequence": "TTATTTATAAATATTAATTTTTTTTTTTTTTTTTTT [XGTACX_negctrl_site105]", "gcPBM binding intensity (ln)": "8.01 ± 0.5"}, {"sequence": "TATATAAATAGACACACACACACATATAAATAAATA [CACACA_site7855]", "gcPBM binding intensity (ln)": "10 ± 0.34"}, {"sequence": "TGTAAGTTGATATAATGTACATGTTTGATTTTTTTT [XGTACX_site7687]", "gcPBM binding intensity (ln)": "8.71 ± 0.47"}, {"sequence": "TTACAAAAAAAAAGGCGCGGATGGGGGCAATAGCAA [CACACA_negctrl_site238]", "gcPBM binding intensity (ln)": "9.39 ± 0.45"}, {"sequence": "AAGTAATACAACACGCACATATATATATATATATAT [GTGCAC_negctrl_site89]", "gcPBM binding intensity (ln)": "10.3 ± 0.25"}, {"sequence": "CTTGTCATTTTGCACACACACATGTATAGGTTATTA [CACACA_site7431]", "gcPBM binding intensity (ln)": "9.67 ± 0.16"}, {"sequence": "TTTATTCTTGAGTATTGTACATATGTGTTTGTATAT [XGTACX_site5706]", "gcPBM binding intensity (ln)": "8.93 ± 0.45"}, {"sequence": "GCCTTCCTTCTAAATGCACACGGAAAGTATAAATGT [CACACA_site8797]", "gcPBM binding intensity (ln)": "9.04 ± 0.31"}, {"sequence": "ATATATATATAAATATGTACATATATACATATATAC [XGTACX_site2374]", "gcPBM binding intensity (ln)": "8.89 ± 0.23"}, {"sequence": "ACTAAAAGGCTTAAATGTACATATTATATATATATA [XGTACX_site5897]", "gcPBM binding intensity (ln)": "8.89 ± 0.42"}, {"sequence": "GTATAATAGAAACACACACACACACCCAAAAAAAAA [CACACA_site2010]", "gcPBM binding intensity (ln)": "10.3 ± 0.39"}, {"sequence": "TTTTCTATATAGTGTTGTACATTATTGTGTAAAAAT [XGTACX_site3223]", "gcPBM binding intensity (ln)": "8.7 ± 0.46"}, {"sequence": "TGTATGTCTTTATTTTGTACACAATATAAAAAATTA [XGTACX_site5441]", "gcPBM binding intensity (ln)": "8.51 ± 0.38"}, {"sequence": "TAATGGAATAAAAATTGTACATATTTTTTTTTTTTT [XGTACX_site7669]", "gcPBM binding intensity (ln)": "8.45 ± 0.36"}, {"sequence": "GCTATAAATACAGACGCACACATATACATACATATA [CACACA_site3329]", "gcPBM binding intensity (ln)": "9.42 ± 0.33"}, {"sequence": "AAGAAAATAAAAAGGTAAATATGTATAAATAAATAA [TGCATGCA_negctrl_site88]", "gcPBM binding intensity (ln)": "8.71 ± 0.47"}, {"sequence": "TATAAACAGACGAAAACACACATATGTAAATATATA [CACACA_site4428]", "gcPBM binding intensity (ln)": "9.15 ± 0.44"}, {"sequence": "CACATACAGACATACACACATACACATATACGCATA [CACACA_site1745]", "gcPBM binding intensity (ln)": "9.61 ± 0.36"}, {"sequence": "CGTGGGAGCAGACACACACACACACCCATATATATA [CACACA_site334]", "gcPBM binding intensity (ln)": "9.99 ± 0.5"}, {"sequence": "ACAAGACAGATATATACACACATACATACATACATA [CACACA_site7472]", "gcPBM binding intensity (ln)": "9.43 ± 0.37"}, {"sequence": "ATATATATATATAATGCACACATTATAAATTATGTA [CACACA_site5802]", "gcPBM binding intensity (ln)": "9.02 ± 0.31"}, {"sequence": "ACATGAAGATATTTTTGTCCGTACAAATTCATATGA [XGTACX_site1837]", "gcPBM binding intensity (ln)": "8.66 ± 0.23"}, {"sequence": "GTAATCCACAAACACACACACATACACATATATATA [CACACA_site2728]", "gcPBM binding intensity (ln)": "9.98 ± 0.19"}, {"sequence": "ATTATGCTACAAGGAGAACACACAATTGCCACTTTT [CACACA_site8673]", "gcPBM binding intensity (ln)": "9.1 ± 0.46"}, {"sequence": "TATATATATATTTATACACACACATATATTTATATA [CACACA_site8054]", "gcPBM binding intensity (ln)": "9.13 ± 0.29"}, {"sequence": "AACTTTGGCAAACACACACACACACCCACACCCACA [CACACA_site588]", "gcPBM binding intensity (ln)": "10.1 ± 0.42"}, {"sequence": "TGAACCAGATTTAGAAGTACTAAATATTACATACAT [XGTACX_site2437]", "gcPBM binding intensity (ln)": "8.7 ± 0.47"}, {"sequence": "AAAATACACAGACACACACACATATAAATAAATATT [CACACA_site7871]", "gcPBM binding intensity (ln)": "9.79 ± 0.19"}, {"sequence": "TTAGAAACATTGAAAGCATGCAATATTACTTTATAC [TGCATGCA_site522]", "gcPBM binding intensity (ln)": "8.82 ± 0.28"}, {"sequence": "ATAACATATTTCTTTTGTACTCAAAATAAAATTAAT [XGTACX_site2479]", "gcPBM binding intensity (ln)": "8.37 ± 0.4"}, {"sequence": "TTCATTTATATAATCACACATTTTATCATCTATGTT [CACACA_site4327]", "gcPBM binding intensity (ln)": "8.98 ± 0.47"}, {"sequence": "TACACGCATAAACACACACACACACCCATATATATA [CACACA_site8114]", "gcPBM binding intensity (ln)": "10.24 ± 0.05"}, {"sequence": "ATAAAATACATATAAACACACATATAAACCGACATA [CACACA_site2477]", "gcPBM binding intensity (ln)": "9.28 ± 0.38"}, {"sequence": "CTCCACAAACAAATCGCACACCCAACCCAACATATA [CACACA_site2650]", "gcPBM binding intensity (ln)": "9.68 ± 0.34"}, {"sequence": "TACACAAGGGGAAAAATATATATATATATATATATA [TGCATGCA_negctrl_site217]", "gcPBM binding intensity (ln)": "9.88 ± 0.028"}, {"sequence": "AATGTGTAGACACGCACACACAAAAAAATATTTATA [CACACA_site7384]", "gcPBM binding intensity (ln)": "9.59 ± 0.36"}, {"sequence": "CACAAAAATAAACACACACACATATATATATATATA [CACACA_site4704]", "gcPBM binding intensity (ln)": "10.21 ± 0.057"}, {"sequence": "AAAAAAAAAAAAAAAACACACATACACCCCCACCCA [CACACA_site9117]", "gcPBM binding intensity (ln)": "9.89 ± 0.18"}, {"sequence": "AGTCTTTTACATTGCACACACATTTCTTTCCTTTTG [CACACA_site2988]", "gcPBM binding intensity (ln)": "9.61 ± 0.36"}, {"sequence": "TACACAAACAGACACACACACACACGCGCACAAAAA [CACACA_site7192]", "gcPBM binding intensity (ln)": "10.06 ± 0.042"}, {"sequence": "ACCATATAAATAAACACACACACACCCATATATATA [CACACA_site2321]", "gcPBM binding intensity (ln)": "10 ± 0.36"}, {"sequence": "CACGCGAACATACATACACACACATATATATATATG [CACACA_site7951]", "gcPBM binding intensity (ln)": "9.69 ± 0.35"}, {"sequence": "AAATATAAAAATAGCACACATATATACCTATATATA [CACACA_site4204]", "gcPBM binding intensity (ln)": "8.99 ± 0.38"}, {"sequence": "TGTTTTTTATATTACTGTACATGTTTTGGAATAATA [XGTACX_site4716]", "gcPBM binding intensity (ln)": "8.75 ± 0.4"}, {"sequence": "TAATAAATAAGACACACACACATATATATATATTAT [CACACA_site1389]", "gcPBM binding intensity (ln)": "9.8 ± 0.2"}, {"sequence": "TACTTATTGTGATACTTATATTATTTTATGATTAAA [XGTACX_negctrl_site353]", "gcPBM binding intensity (ln)": "8.5 ± 0.42"}, {"sequence": "ATGGATAATAAGTTTACACACAAAAAAAAAGAAAAA [CACACA_site861]", "gcPBM binding intensity (ln)": "9.02 ± 0.57"}, {"sequence": "CACTAAAATAAACACACACACACACCGATATATATA [CACACA_site9379]", "gcPBM binding intensity (ln)": "9.96 ± 0.014"}, {"sequence": "AAGCAAACATATTAATGTACACACACCCACACACAA [XGTACX_site5806]", "gcPBM binding intensity (ln)": "9.95 ± 0.46"}, {"sequence": "AAAACAAACCCATTTACACACATAAATAAATCAATT [CACACA_site6126]", "gcPBM binding intensity (ln)": "9.38 ± 0.3"}, {"sequence": "ACCCTATAGGTAACTACACACCGCATATTGTTTACT [CACACA_site7436]", "gcPBM binding intensity (ln)": "9.15 ± 0.34"}, {"sequence": "AATGAACTCACGAGCACACACACACCGATATATATA [CACACA_site4710]", "gcPBM binding intensity (ln)": "10.1 ± 0.35"}, {"sequence": "GATCCATTATTGATCCGTACTTATTCATGTTATATA [XGTACX_site5946]", "gcPBM binding intensity (ln)": "8.91 ± 0.51"}]}]}
